# ALDH1A1 inh – qHTS Assay for Inhibitors of Aldehyde Dehydrogenase 1 (ALDH1A1) | 220,000 compounds, 7.3% hits | Potency, µM (highest dose often 75.3 µM), for inactives: at the highest dose activity, negative = inhibition, usual class: inhibitors | Aldehyde dehydrogenase 1A1 (Homo sapiens), P00352 | Purified ALDH1A1, NADH fluorescence, propionaldehyde substrate | AID 1030, 2008;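 also: potency is read from the fitted curve at half-maximal effect; plate controls were no enzyme wells and a reference inhibitor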
# HPGD inh – qHTS Assay for Inhibitors of HPGD (15-Hydroxyprostaglandin Dehydrogenase) | 150,000 compounds, 4.3% hits | AID 894, 2007 | 15-hydroxyprostaglandin dehydrogenase [NAD(+)] (Homo sapiens), P15428 | purified HPGD, NADH fluorescence kinetic, PGE2 substrate | Potency, µM, inactives show at the top dose activity change, negative = inhibition, most hits filed as inhibitors; also: potency is read from the fitted curve at half-maximal effect
# Target sequence (P15428 whole entry, looked up): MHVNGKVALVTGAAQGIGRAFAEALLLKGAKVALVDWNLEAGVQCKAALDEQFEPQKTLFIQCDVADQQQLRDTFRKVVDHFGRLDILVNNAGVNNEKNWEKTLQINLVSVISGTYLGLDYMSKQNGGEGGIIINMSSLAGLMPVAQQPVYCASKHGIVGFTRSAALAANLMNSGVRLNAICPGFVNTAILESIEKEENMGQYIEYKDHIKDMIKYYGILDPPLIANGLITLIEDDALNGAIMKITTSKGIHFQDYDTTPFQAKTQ
#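 NADH formation kinetics: reaction with 30 uM PGE2 and 1 mM NAD+ (final), 20 nM enzyme, Tris-HCl pH 8 with Tween 20, after 15 min compound preincubation at room temperature. Fluorescence change, last versus first of five reads.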
# 12-hLO inh – qHTS Assay for Inhibitors of 12-hLO (12-human lipoxygenase); Polyunsaturated fatty acid lipoxygenase ALOX12 (Homo sapiens), P18054; purified 12-hLO, xylenol orange hydroperoxide absorbance; Potency, µM (highest dose often 57.1 µM), for the others: at the highest dose activity change, negative = inhibition, actives largely listed as inhibitors; 150,000 compounds, 0.12% hits; AID 1452, 2008; active = well fitted curve in the direction sought with a large enough effect; inconclusive = small, poorly fitted or top-dose-only effect, or another doubt; inactive = no such curve, though single readings can be large; an effect the other way counts as inactive or inconclusive; also: potency is read from the fitted curve at half-maximal effect; nearly all actives have a fitted effect of over 55% in size
#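 Xylenol orange chromogenic assay: hydroperoxide from 12hLO oxidises Fe(II), giving red-shifted Fe(III)-XO absorbance. Conditions: 150 nM enzyme, 40 uM arachidonic acid, 25 mM Hepes pH 7.0, 0.01% Triton X-100, 30 min, room temperature.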
# IMPase Li inh – qHTS Assay for Identifying the Cell-Membrane Permeable IMPase Inhibitors: Potentiation with Lithium. CHO-M1 cells, IP1 TR-FRET (IP-One), carbachol + lithium. Potency, µM (series often up to 59.4 µM), without a hit: at the top dose activity, negative = IMPase inhibition, actives largely listed as inhibitors. 210,000 compounds, 0.35% hits. AID 1457, 2008; active = well fitted curve in the direction sought with a large enough effect; inconclusive = small, poorly fitted or top-dose-only effect, or another doubt; inactive = no such curve, though single readings can be large; an effect the other way counts as inactive or inconclusive;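 also: IP1 builds up when IMPase is blocked and the TR-FRET signal falls; potency is read from the fitted curve at half-maximal effect; plate controls were basal vehicle for no effect and high inhibitor control for full effect; nearly all actives have a fitted effect of over 50% in size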
#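 Lithium-sensitised IP1 accumulation assay; M1-expressing CHO cells treated 30 min at 37C with compound. Competitive antibody detection by time-resolved FRET followed a 10 min room-temperature lysis step.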
# IMPase cell inh – qHTS Assay for Identifying the Cell-Membrane Permeable IMPase Inhibitors | inhibition (IP1 accumulation), % at 46.1 µM | CHO-M1 cells, IP1 accumulation, HTRF TR-FRET ratio | 120,000 tested, under 10 active | Inositol monophosphatase 1 (Rattus norvegicus), P97697; active = well fitted curve in the direction sought with a large enough effect in the signal ratio, not every such curve was filed as active; inconclusive = small, poorly fitted or top-dose-only effect, or a change in a side signal; inactive = no such curve, though single readings can be large or run the other way; the % refers to the signal ratio;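 also: cells stimulated with carbachol in lithium chloride buffer; plate controls were DMSO basal wells for no effect and reference inhibitor wells for full effect; higher means more IMPase inhibition seen as more IP1 and lower FRET ratio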
# Target sequence (P97697 whole entry, looked up): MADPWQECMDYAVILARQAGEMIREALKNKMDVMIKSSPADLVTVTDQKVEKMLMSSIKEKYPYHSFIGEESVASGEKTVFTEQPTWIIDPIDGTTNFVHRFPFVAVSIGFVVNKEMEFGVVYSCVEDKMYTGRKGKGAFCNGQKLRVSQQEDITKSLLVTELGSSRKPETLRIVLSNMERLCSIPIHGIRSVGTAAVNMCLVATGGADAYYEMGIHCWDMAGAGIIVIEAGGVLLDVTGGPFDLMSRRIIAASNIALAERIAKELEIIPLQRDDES
#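 Cellular IMPase inhibition is scored as a rise in cytosolic IP1, detected by competitive TR-FRET between d2-labelled IP1 and a europium anti-IP1 antibody. M1-expressing CHO cells were stimulated with carbachol for 30 min at 37C, with lithium (50 mM LiCl) present in the buffer.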
# PNC assembly inh – High Content Assay for Compounds that inhibit the Assembly of the Perinucleolar Compartment; PC3M PTB-GFP, PNC prevalence imaging, 16 h; stronger effect = lower value; activity change (PNC), negative = inhibition, % at 10 µM; 140,000 compounds, 3.1% hits; AID 2417, 2010;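 active = readout at or below -70, meaning at least 70% loss of cells showing the perinucleolar compartment, a nuclear body marking cancer cells; inconclusive = readout between -30 and a set limit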;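 also: plate controls were DMSO wells for no effect and camptothecin positive control wells for full effect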
#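 Read-out is percentage of cells bearing a perinucleolar compartment, from automated 20x imaging of fixed, Hoechst-stained PC3M PTB-GFP cells. Cells were seeded 4 h, then exposed 16 h to compound (23 nl of library stock) in duplicate plates.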
# * = called active by the depositor; ? = inconclusive; nt = no result given; ! = repeats disagree; [ ] = remark or other dose. The list is not random: actives were taken first. Their share in the collection is about 11%. Unless noted, calls follow the shape of the dose curve; as a rule, active = well fitted inhibition curve with a large enough effect (not every such curve was filed as active); inconclusive = small, poorly fitted or top-dose-only effect, or another doubt; inactive = no such curve, though single readings can be large or run the other way. Unless noted, % is scaled to controls: 0 for no effect and ±100 for the full control effect.
SMILES,ALDH1A1 inh,HPGD inh,12-hLO inh,IMPase Li inh,IMPase cell inh,PNC assembly inh
c1ccc2c(c1)CCCC2,-16%,-7%,-5%,19%,nt,nt
COc1ccccc1N1CCN(Cc2ccccc2Cl)CC1,-2%,-2%,-20%,24%[38.3 µM],6,17
CC(C)COC(=O)c1ccccc1C(=O)OCC(C)C,?,-9%,-4%,15%,nt,nt
O=C1NC(=O)N(c2ccccc2F)C(=O)/C1=C/c1ccc(Sc2nc3ccccc3[nH]2)o1,10µM*,3.5µM*,-25%,?,nt,-24
CC[C@H](C)[C@H](NC(=O)[C@H](CCCN=C(N)N)NC(=O)[C@H](CCCN=C(N)N)NC(=O)[C@H](CC(C)C)NC(=O)[C@H](Cc1ccccc1)NC(=O)CNC(=O)CNC(=O)[C@@H](N)Cc1ccc(O)cc1)C(=O)O,5%,nt,nt,-4%,nt,nt
NC(=S)c1cn(C2OC(CO)C(O)C2O)c2ncnc(N)c12 (configuration not stated),7.9µM*,nt,nt,nt,nt,nt
O=C(O)[C@H]1C2c3ccccc3C(c3ccccc32)[C@@H]1C(=O)NCC1CC1,10%[13.5 µM],-6%,6%[11.4 µM],14%,nt,nt
Nc1ccc([N+](=O)[O-])cc1[N+](=O)[O-],-10%,-2%,-1%,5%,nt,nt
FC(Cl)(Cl)Cl,8%,-4%,0%,5%,nt,nt
c1csc(CN2CC[C@@]3(CCCNC3)C2)n1,22µM*,-13%,2%,5%,nt,nt
O=[N+]([O-])c1cccc(O)c1,?,-10%,-2%,4%,nt,nt
O=C(O)C[SH+]CC(=O)O.O=C(O)C[SH+]CC(=O)O.[Cu],nt,-5%,nt,15%,nt,nt
Fc1ccc2c(c1)nnn2C1CCN(Cc2nnnn2C2CCCCC2)CC1,13µM*,-12%,-10%,30%[38.3 µM],0,?
C=C/C(=C/C(=O)C[C@H](C)C[C@@H](C)CC[C@H](O)[C@H](C)C(=O)C[C@@H](O)[C@H](C)[C@@H](C)OC(=O)C[C@@H](O)C1=C(C)C(=O)OC1=O)CC,?,2.8µM*,2%[0.00818 µM],-5%,nt,nt
CN1C(=O)C(=Cc2ccccc2OCCOc2ccc([N+](=O)[O-])cc2)C(=O)N(C)C1=O,3.5µM*,nt,nt,5%,nt,nt
COc1cc2c(cc1O)[C@H]1Cc3ccc(OC)c(O)c3CN1CC2,2%[20.9 µM],-2%,-6%[25.6 µM],10%,5[20.6 µM],nt
Cc1ccc(/C=C2\C(=O)NC(=S)N(c3ccc(F)cc3)C2=O)s1,?,nt,nt,-9%,nt,nt
Cn1ccnc1P(=S)(c1nccn1C)N1CCOCC1,28µM*,25µM*,-2%,-4%[38.3 µM],2,10
N#CC(Cl)(Cl)Cl,20µM*,-3%,2%,6%,nt,nt
OC[P+](CO)(CO)CO,18%,-14%,-7%,-6%,nt,nt
CN1CCC[C@@H]1c1cccnc1.O=C(O)c1ccccc1O.O=C([OH2+])c1ccccc1O.O=C([OH2+])c1ccccc1O.[Mn],?,?,3%[11.4 µM],-1%,nt,nt
O=c1[nH]c(=O)n(CCC2=CCCCC2)c(O)c1C=NCc1cccnc1,25µM*,-14%,1%,0%[38.3 µM],-4,59
CCOP(=O)(OCC)C(c1ccccc1)N(C)C=O (configuration not stated),18µM*,nt,0%,nt,?,3
O=C1N=C(N2CCCCC2)SC1=C1CCCCC1,8.9µM*,20µM*,-3%,18%[38.3 µM],14,11
Cc1ccc(N/N=C/c2c(O)n(-c3ccccc3)c(=O)[nH]c2=O)cc1,11µM*,nt,nt,9%,nt,nt
SMILES,ALDH1A1 inh,HPGD inh,12-hLO inh,IMPase Li inh,IMPase cell inh,PNC assembly inh
O=[N+]([O-])c1ccccc1CCl,13µM*,2%,-1%,-13%,nt,nt
CNc1ccccc1C(=O)O,?,?,6%,-4%,nt,nt
O=C1C=Cc2ccccc2C1=O,14µM*,7.9µM*,-24%,2%,nt,?
CCCCn1c(O)c(C(CC)=NC(C)c2ccccc2)c(=O)[nH]c1=O (configuration not stated),2%,-9%,-6%,-7%[38.3 µM],9,16
COc1ccc(S(=O)(=O)NC(CC(=O)N2CCc3ccccc32)c2ccco2)cc1 (configuration not stated),?,5%,-1%,19%[38.3 µM],-2,-82*
Cc1ccc(N2C(=O)NC(=O)/C(=C\c3ccc([N+](=O)[O-])o3)C2=O)cc1,?,nt,nt,5%,nt,nt
CC[N+](CC)(CCNC(=O)C(=O)NCC[N+](CC)(CC)Cc1ccccc1Cl)Cc1ccccc1Cl,4%,-4%,-4%,29%,14,nt
Cc1ccc(/C=C2\C(=O)NC(=S)N(c3ccccc3F)C2=O)s1,8.9µM*,2.2µM*,-28%,34%,-11,-22
O=C1NC(=O)N(Cc2ccccc2)C(=O)/C1=C/c1cnn(-c2ccccc2)c1,10µM*,nt,nt,5%,nt,nt
CN1[C@@H]2CC[C@H]1CC(O[C@@H](c1ccccc1)c1ccccc1N)C2 (some centres not stated),nt,nt,3%,nt,23,nt
C[C@@H]1O[C@@H](OC2CC(O)C3(CO)C4C(CCC3(O)C2)C2(O)CCC(C3=CC(=O)OC3)C2(C)C[C@H]4O)[C@H](O)[C@H](O)[C@H]1O (some centres not stated),14%,-3%,-2%[0.00818 µM],nt,nt,nt
CCC(=O)c1cc(F)c(N2CCN(CC)CC2)cc1C,20µM*,-8%,10%,2%[38.3 µM],13,50
CCC(Cl)[N+](=O)[O-] (configuration not stated),?,1%,-1%,11%,nt,nt
COc1cccc(N2C(=O)NC(=O)C3(Cc4cc(C)ccc4N(C)C3)C2=O)c1 (configuration not stated),20µM*,-22%,0%,-6%[38.3 µM],-6,?
C=C(C)C#N,-8%,-4%,-1%,-8%,nt,nt
Cc1cccc(N2C(=O)NC(=O)/C(=C/c3ccc(-c4ccc(C(=O)O)c(Cl)c4)o3)C2=O)c1,4%,nt,nt,-10%,nt,nt
COc1ccc(NC(=O)N2CCC3(CC2)CCN(C(=O)Oc2ccccc2)CC3)cc1,10µM*,-13%,-3%,9%,nt,nt
CC(=O)c1cccc(NC2=NCC(C)S2)c1 (configuration not stated),-6%,14µM*,-4%,-10%[38.3 µM],1,?
CCCCC(CC)COC(=O)c1ccccc1C(=O)OCC(CC)CCCC (configuration not stated),22µM*,-7%,3%,12%,nt,nt
